Laboratory results taken from PubChem BioAssay (EPA / NIEHS).
Activity calls are given as the source filed them. The calls were made as follows: active = hit-call score of the fitted dose curve at least 0.9, where 1 is the maximum; inactive = score below 0.9.

Columns and labels:
[1] = read-out: Vascular endothelial growth factor receptor 2 (Homo sapiens) (UniProt P35968); assay: BSK_4H_VEGFRII: BioMAP Diversity Plus: 4H Assay for Vascular endothelial growth factor receptor 2 (VEGFR2) Biomarker Activity (AID 2283031); conditions: primary human endothelial cells (HUVEC); actives raise or lower the signal;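 as to AC50: cell-surface VEGFR2 protein level quantified by ELISA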
In short: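 Primary human umbilical vein endothelial cells (4H system), 24 h exposure; cell-surface VEGFR2 measured by ELISA. Bidirectional fitting versus DMSO; cytotoxicity checked in parallel by SRB total-protein staining.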

[2] = read-out: Human Leukocyte Antigen - DR isotype (HLADR), HLA-DRA (gene 3122); assay: BSK_BE3C_HLADR: BioMAP Diversity Plus: BE3C Assay for Human Leukocyte Antigen - DR isotype (HLADR) Biomarker Activity (AID 2283032); conditions: primary human bronchial epithelial cells; actives raise or lower the signal
In short: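 Signal came from an ELISA for HLA-DR in human bronchial epithelial primary cells harvested 24 h after treatment; gain- and loss-of-signal fitting used DMSO controls as reference.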

[3] = read-out: Vascular cell adhesion molecule 1 (VCAM1), VCAM1 (gene 7412); assay: BSK_4H_VCAM1: BioMAP Diversity Plus: 4H Assay for Vascular cell adhesion molecule 1 (VCAM1) Biomarker Activity (AID 2283033); conditions: primary human endothelial cells (HUVEC); actives raise or lower the signal
In short: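 Endpoint derived from bidirectional fitting against DMSO controls of VCAM-1 ELISA signal in umbilical vein endothelial cells sampled at 24 h following treatment.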

[4] = read-out: Interferon-gamma inducible Protein 10 (IP10), CXCL10 (gene 3627); assay: BSK_BE3C_IP10: BioMAP Diversity Plus: BE3C Assay for Interferon-gamma inducible Protein 10 (IP10) Biomarker Activity (AID 2283034); conditions: primary human bronchial epithelial cells; actives raise or lower the signal
In short: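 Using primary human bronchial epithelial cultures, the assay captures IP-10 by ELISA one day (24 h) after exposure. Parallel SRB staining of total protein flags overt cytotoxicity. Fits run bidirectionally relative to DMSO.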

[5] = read-out: Monokine induced gamma interferon (MIG), CXCL9 (gene 4283); assay: BSK_BE3C_MIG: BioMAP Diversity Plus: BE3C Assay for Monokine induced gamma interferon (MIG) Biomarker Activity (AID 2283035); conditions: primary human bronchial epithelial cells; actives raise or lower the signal
In short: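 ELISA read-out of MIG in human lung bronchial epithelial primary cultures, 24 h post-dosing. Bidirectional curve fit vs DMSO baseline.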

[6] = read-out: Transforming growth factor beta 1 (TGFb1), TGFB1 (gene 7040); assay: BSK_BE3C_TGFb1: BioMAP Diversity Plus: BE3C Assay for Transforming growth factor beta 1 (TGFb1) Biomarker Activity (AID 2283036;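 also: TGF-b1 protein level measured by ELISA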); conditions: primary human bronchial epithelial cells; actives raise or lower the signal
In short: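 In this human primary bronchial epithelial system, an ELISA quantified TGF-b1 one day after dosing. Endpoint changes in either direction were fitted relative to DMSO.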

[7] = read-out: Plasminogen activator inhibitor-1 (PAI1), SERPINE1 (gene 5054); assay: BSK_BE3C_PAI1: BioMAP Diversity Plus: BE3C Assay for Plasminogen activator inhibitor-1 (PAI1) Biomarker Activity (AID 2283037); conditions: primary human bronchial epithelial cells; actives raise or lower the signal
In short: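 PAI-1 biomarker levels in treated human bronchial epithelial cells are determined by ELISA at 24 h. Both increases and decreases relative to DMSO are fitted.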

[8] = read-out: urokinase plasminogen activator (uPA), PLAU (gene 5328); assay: BSK_BE3C_uPA: BioMAP Diversity Plus: BE3C Assay for urokinase plasminogen activator (uPA) Biomarker Activity (AID 2283038); conditions: primary human bronchial epithelial cells; actives raise or lower the signal;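 also: uPA protein level quantified by ELISA in cell cultures; uPA read one day after compound addition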
In short: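 Primary human bronchial epithelial cells, uPA measured by ELISA 24 h after dosing. Bidirectional change relative to DMSO; cytotoxicity checked in parallel cultures by sulforhodamine B total-protein staining.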

[9] = read-out: Urokinase-type plasminogen activator receptor (uPAR), PLAUR (gene 5329); assay: BSK_BE3C_uPAR: BioMAP Diversity Plus: BE3C Assay for Urokinase-type plasminogen activator receptor (uPAR) Biomarker Activity (AID 2283039); conditions: primary human bronchial epithelial cells; actives raise or lower the signal;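 also: uPAR protein level measured by ELISA on the cells; cells exposed to compound for one day before measurement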
In short: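 A uPAR ELISA serves as the readout, taken 24 h after treating primary human bronchial epithelial cells. Responses in either direction are fitted against DMSO, which defines baseline activity.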

[10] = read-out: Interleukin-6 (IL6), IL6 (gene 3569); assay: BSK_CASM3C_IL6: BioMAP Diversity Plus: CASM3C Assay for Interleukin-6 (IL6) Biomarker Activity for (AID 2283040); conditions: primary human coronary artery smooth muscle cells; actives raise or lower the signal
[11] = read-out: Tissue plasminogen activator (tPA), PLAT (gene 5327); assay: BSK_BE3C_tPA: BioMAP Diversity Plus: BE3C Assay for Tissue plasminogen activator (tPA) Biomarker Activity (AID 2283041); conditions: primary human bronchial epithelial cells; actives raise or lower the signal
In short: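 Bidirectional curve fitting relative to DMSO defined activity, with tPA detected by ELISA in chemically treated human bronchial epithelial primary cells at 24 hours.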

[12] = read-out: Interleukin-8 (IL8), CXCL8 (gene 3576); assay: BSK_CASM3C_IL8: BioMAP Diversity Plus: CASM3C Assay for Interleukin-8 (IL8) Biomarker Activity (AID 2283042); conditions: primary human coronary artery smooth muscle cells; actives raise or lower the signal;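 also: IL-8 protein level quantified by ELISA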
[13] = read-out: Human Leukocyte Antigen - DR isotype (HLADR), HLA-DRA (gene 3122); assay: BSK_CASM3C_HLADR: BioMAP Diversity Plus: CASM3C Assay for Human Leukocyte Antigen - DR isotype (HLADR) Biomarker Activity (AID 2283043); conditions: primary human coronary artery smooth muscle cells; actives raise or lower the signal;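 also: cell-surface HLA-DR protein level quantified by ELISA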
[14] = read-out: Macrophage colony-stimulating factor (MCSF), CSF1 (gene 1435); assay: BSK_CASM3C_MCSF: BioMAP Diversity Plus: CASM3C Assay for Macrophage colony-stimulating factor (MCSF) Biomarker Activity (AID 2283044); conditions: primary human coronary artery smooth muscle cells; actives raise or lower the signal;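 also: M-CSF protein amount quantified by ELISA after 24 h exposure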
[15] = read-out: Low-density lipoprotein receptor (LDLR), LDLR (gene 3949); assay: BSK_CASM3C_LDLR: BioMAP Diversity Plus: CASM3C Assay for Low-density lipoprotein receptor (LDLR) Biomarker Activity (AID 2283045); conditions: primary human coronary artery smooth muscle cells; actives raise or lower the signal;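 also: LDLR protein level on the cell surface quantified by ELISA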
[16] = read-out: Monocyte Chemoattractant Protein-1 (MCP1), CCL2 (gene 6347); assay: BSK_CASM3C_MCP1: BioMAP Diversity Plus: CASM3C Assay for Monocyte Chemoattractant Protein-1 (MCP1) Biomarker Activity (AID 2283046); conditions: primary human coronary artery smooth muscle cells; actives raise or lower the signal;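 also: MCP-1 level quantified by ELISA 24 h after dosing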
[17] = BSK_CASM3C_Proliferation: Cell Proliferation Assessment in the BioMAP Diversity Plus: CASM3C Assay (AID 2283047); conditions: primary human coronary artery smooth muscle cells;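 also: sulforhodamine B total protein stain as relative cell number at 560 nm; sub-confluent cells exposed 48 h before staining; fitted both ways against DMSO so gain or loss of cell number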
[18] = read-out: Monokine induced gamma interferon (MIG), CXCL9 (gene 4283); assay: BSK_CASM3C_MIG: BioMAP Diversity Plus: CASM3C Assay for Monokine induced gamma interferon (MIG) Biomarker Activity (AID 2283048); conditions: primary human coronary artery smooth muscle cells; actives raise or lower the signal;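 also: MIG protein level measured by ELISA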
[19] = read-out: serum amyloid A (SAA), SAA1 (gene 6288); assay: BSK_CASM3C_SAA: BioMAP Diversity Plus: CASM3C Assay for serum amyloid A (SAA) Biomarker Activity (AID 2283049); conditions: primary human coronary artery smooth muscle cells; actives raise or lower the signal;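 also: SAA protein level quantified by ELISA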
[20] = BSK_CASM3C_SRB: Viability Assessment in the BioMAP Diversity Plus: CASM3C Assay (AID 2283050); conditions: primary human coronary artery smooth muscle cells;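 also: cells exposed to compound for 24 h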

Measured: AC50

Cc1ccc([N+](=O)[O-])cc1
inactive: all assays above

Clc1ccc(C(c2ccc(Cl)cc2)C(Cl)(Cl)Cl)cc1
active: [1] 25.8 µM | [3] 25.9 µM | [13] 31.4 µM | [14] 14.7 µM | [15] 32.1 µM | [16] 36.9 µM | [17] 29.1 µM | [19] 33.3 µM | [20] 27.7 µM
inactive: all other assays above

C=CCc1ccc2c(c1)OCO2
inactive: all assays above

CC(C)(C)OOC(=O)c1ccccc1
active: [17] 8.08 µM
inactive: all other assays above

ClC1=C(Cl)C2(Cl)C3C(Cl)C=CC3C1(Cl)C2(Cl)Cl (centres undefined)
active: [1] 20 µM | [2] 26.2 µM | [3] 32.4 µM | [4] 32.3 µM | [5] 31.3 µM | [7] 35 µM | [10] 27.2 µM | [11] 20 µM | [12] 34.6 µM | [13] 29.3 µM | [14] 30 µM | [15] 31.8 µM | [16] 33.6 µM | [17] 32 µM | [18] 31.2 µM | [19] 30.2 µM | [20] 32 µM
inactive: [8] | [9]

CCC(C)c1ccc(O)cc1 (centres undefined)
inactive: all assays above

Nc1ccc(Cl)cc1N
active: [3] 2.74 µM | [17] 6.89 µM
inactive: all other assays above
